Experimental data: the supplement of paper PMC9588786
Where a name gives a salt, the structure may show the parent alone. ± gives the standard deviation of the averaged measurements.

Test system: HT-1080
Assay: relative cell viability with RSL3 co-treatment (fraction of control); higher = stronger protection from RSL3-induced ferroptosis (higher viability)
Conditions: 10 µM
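Further: viability read as CCK-8 absorbance at 450 nm in cells co-exposed to the GPX4 inhibitor RSL3, relative to a 0.01% DMSO vehicle control.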

Compound	relative cell viability
COc1cc2c(Nc3ccc(NC(=O)c4ccccc4)cc3)ncnc2cc1OCCCN1CCOCC1	0.717 ± 0.23
CC(C)(C)NS(=O)(=O)c1cncc(-c2cc(F)c3nc(N)nn3c2)c1	0.803 ± 0.15
COc1ccc(Cl)cc1NC(=O)Nc1cc(C)nc2ccccc12	0.71 ± 0.017
COc1ncc(-c2ccc3nccc(-c4ccnnc4)c3c2)cc1NS(=O)(=O)c1ccc(F)cc1F	0.24 ± 0.14
COc1cc(CCc2cc(NC(=O)c3ccc(N4CC(C)NC(C)C4)cc3)n[nH]2)cc(OC)c1 (centres undefined)	0.673 ± 0.14
CCS(=O)(=O)Nc1ccc2c(c1)/C(=C(/Nc1ccc(CN3CCCCC3)cc1)c1ccccc1)C(=O)N2 [Hesperadin]	0.293 ± 0.12
CCCCCCCCc1ccc(CCC(N)(CO)CO)cc1 [Fingolimod (FTY720) HCl]	0.253 ± 0.1
CCN(CC)CCCCNc1ncc2cc(-c3cc(OC)cc(OC)c3)c(NC(=O)NC(C)(C)C)nc2n1	0.633 ± 0.14
CNS(=O)(=O)C[C@H]1CC[C@H](N(C)c2[nH]cnc3nccc2-3)CC1 [Oclacitinib]	0.927 ± 0.075
CS(=O)(=O)N1CCN(Cc2cc3nc(-c4cccc5[nH]ncc45)nc(N4CCOCC4)c3s2)CC1 [Pictilisib (GDC-0941)]	0.547 ± 0.11
FC(F)c1nc2ccccc2n1-c1nc(N2CCOCC2)nc(N2CCOCC2)n1	0.723 ± 0.14
CNC(=O)Nc1ccc(-c2nc(N3CC4CCC(C3)O4)c3cnn(C4CCC5(CC4)OCCO5)c3n2)cc1	0.483 ± 0.14
Nc1nccc(Oc2ccc(NC(=O)c3c[nH]cc(-c4ccc(F)cc4)c3=O)cc2F)c1Cl	0.57 ± 0.036
O=C1NC(=O)C(c2cnc3ccccn23)=C1c1cn2c3c(cc(F)cc13)CN(C(=O)N1CCCCC1)CC2	0.577 ± 0.015
